CYP2C9 inhib – blocks human cytochrome P450 2C9. CYP2C9 Supersomes, luciferin-H conversion, luminescence. inhibition, % at 5 µM. 96,000 tested, 20% active;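 active = blocking of liver enzyme CYP2C9 beyond about 50% at 5 µM, limit read from the data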
CYP2C19 inh – inhibitors of human CYP2C19; 96,000 tested, 21% active; CYP2C19 Supersomes, luciferin-H EGE luminescence, 30 min; inhibition, % at 5 µM; P33261;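 active = CYP2C19 inhibition above a set limit at 5 µM in the primary screen, cut at about 50% in these data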;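 also: plate controls were negative control wells for no effect and 2.5 mM tranylcypromine positive control for full effect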
Target sequence (P33261 whole entry, looked up): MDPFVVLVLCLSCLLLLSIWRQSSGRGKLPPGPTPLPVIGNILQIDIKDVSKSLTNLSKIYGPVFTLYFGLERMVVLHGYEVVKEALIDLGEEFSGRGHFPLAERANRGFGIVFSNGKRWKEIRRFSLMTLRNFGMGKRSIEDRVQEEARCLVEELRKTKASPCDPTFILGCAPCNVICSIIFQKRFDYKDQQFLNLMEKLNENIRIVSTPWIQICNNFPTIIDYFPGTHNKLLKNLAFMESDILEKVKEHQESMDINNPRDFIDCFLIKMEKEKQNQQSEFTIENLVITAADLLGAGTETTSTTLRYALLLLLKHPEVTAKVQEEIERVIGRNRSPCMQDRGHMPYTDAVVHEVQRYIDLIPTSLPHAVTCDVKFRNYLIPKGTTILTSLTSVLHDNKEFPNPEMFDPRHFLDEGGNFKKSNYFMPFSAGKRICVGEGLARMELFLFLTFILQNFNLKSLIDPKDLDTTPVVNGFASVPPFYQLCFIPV
Measles CPE – protection of cells from measles virus; Measles virus-infected cells, CPE protection, absorbance; protection (pct of control), % at 4 µM; 140,000 tested, 1.5% active; AID 841; in the data active = protection mostly above about 24%, no sharp cut-off; inactive = mostly below about 26%
CYP2C19 activ – activators of human cytochrome P450 2C19. P33261. recombinant CYP2C19, luciferin-H EGE luminescence; stronger effect = higher value; 0 = fully inhibited enzyme, 1 = untreated enzyme. activation factor at 5 µM. 96,000 tested, under 10 active;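 active = activation factor of at least 2 at 5 µM in the primary screen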;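 also: 0 = wells with 2.5 mM tranylcypromine and 1 = vehicle-only wells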
CYP2C9 act – activators of human CYP2C9. P11712. recombinant CYP2C9, luciferin-H conversion, luminescence; stronger effect = higher value; factor 1 = untreated enzyme, 0 = blocked. activation factor at 5 µM. 96,000 tested, 1.4% active;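 active = activation factor of 2 or more for CYP2C9 at a 5 µM dose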;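 also: 0 = sulfaphenazole-blocked wells and 1 = vehicle-only wells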
* marks the source's active call; other numbers are inactive results; x = not tested or not shown. In the library only some 22% were active in any assay of this set; here they are far more common.

SMILES	CYP2C9 inhib	CYP2C19 inh	Measles CPE	CYP2C19 activ	CYP2C9 act
O=C(Nc1ccccc1-c1nnn(CC(=O)N2CCc3ccccc3C2)n1)C1CCC1	65*	20	4	0.8	0.4
c1ccc(Nc2ccc3c4c(cccc24)CC3)cc1	x	x	5	x	x
c1ccc2sc(-c3ccc4c(c3)OCO4)nc2c1	2	9	16	0.9	1
CCOC(=O)N1CCN(C(=O)CN(C2CCCCC2)S(=O)(=O)c2c(C)cc(C)cc2C)CC1	63*	29	11	0.7	0.4
C=CCSc1nnc(NC(=O)CSc2nnc(C)s2)s1	28	18	9	0.8	0.7
CC1CCCCC1NC(=O)C1CCN(C(=O)c2sccc2-n2cccc2)CC1 (centres undefined)	7	20	14	0.8	0.9
Cc1ccsc1C(=O)OC1CCOC1=O (centres undefined)	-127	-7	9	1.1	2.3*
COc1ccc(Cc2nn3c(Cn4nnc5ccccc54)nnc3s2)cc1	79*	87*	27	0.1	0.2
CC(CCc1ccccc1)NC(=O)COC(=O)c1cccc2ccccc12 (centres undefined)	x	x	11	x	x
N#C/C(=C(/O)CSc1nnc(Cc2cccs2)n1C1CCCCC1)c1nc2ccccc2[nH]1	37	61*	24	0.4	0.6
CCc1c(C)nc2ncnn2c1N1CCC(C(=O)Nc2cccc(C(C)=O)c2)CC1	76*	54*	10	0.5	0.2
C=CCc1cc(C)ccc1OCCn1ccnc1	95*	96*	18	0	0.1
COc1cccc(CNC(=O)c2cc3oc4ccccc4c3n2C)c1OC	-42	-8	72*	1.1	1.4
COc1ccc(OC)c(N(CC(=O)NCc2ccncc2)S(C)(=O)=O)c1	52*	78*	9	0.2	0.5
C/C(Cl)=C\CNC(C)c1ccccc1 (centres undefined)	6	55*	5	0.5	0.9
Cc1ccc(C(C(=O)NC2CCCCC2)N(C(=O)Cc2c[nH]c3ccccc23)c2ccccc2C)o1 (centres undefined)	x	x	14	x	x
COC(=O)c1cccc(CSc2nnc(C)s2)c1	6	62*	2	0.4	0.9
CC(C)(C)NC(=O)c1cc(F)c(F)cc1Cl	11	-4	7	1	0.9
O=C(CSc1nnc(Nc2ccccc2)s1)NCCN1C(=O)CSC1=O	x	x	20	x	x
CC1CCN(c2cc(N)c(Cl)cc2[N+](=O)[O-])CC1	34	26	19	0.7	0.7
CC(C)n1nnnc1SCC(=O)N1CCOCC1	0	5	15	1	1
Cc1ccc(C(=O)COC(=O)c2c(C)cc(=O)oc2C)cc1[N+](=O)[O-]	x	x	18	x	x
CCOC(=O)NC(NC(=S)Nc1ccccc1[N+](=O)[O-])C(Cl)(Cl)Cl (centres undefined)	93*	98*	19	0	0.1
Cc1ccc(N(CC(=O)NCCSc2nc3ccccc3s2)S(=O)(=O)c2ccccc2)c(C)c1	x	x	20	x	x
Fc1cccc(Cl)c1CSc1nnc(COc2cccc3cccnc23)o1	-23	96*	1	0	1.2
SMILES	CYP2C9 inhib	CYP2C19 inh	Measles CPE	CYP2C19 activ	CYP2C9 act
Cc1oc(C)c2c(=O)ccc3c(c12)OC(N)=C(C#N)C3c1ccccc1 (centres undefined)	48	39	1	0.6	0.5
CCN(CC)c1ccc2cc(C(=O)Nc3ccccn3)c(=O)oc2c1	57*	45	13	0.5	0.4
C=C(C)COc1ccc(-c2n[nH]c(C)c2-c2ccc(Br)cc2)c(O)c1	57*	11	6	0.9	0.4
Cc1ccnc(NC(=O)c2cccc(NS(=O)(=O)c3ccccc3C)c2)c1	33	52*	21	0.5	0.7
CC[n+]1c(P(=O)([O-])c2ccccc2)[nH]c2ccccc21	-14	-16	5	1.2	1.1
Cc1cc(C)cc(NS(=O)(=O)c2cnc(Cl)c(Cl)c2)c1	86*	100*	10	0	0.1
CCC(=O)N1CCc2cc(Br)cc(S(=O)(=O)NCc3ccco3)c21	-7	53*	18	0.5	1.1
NC(=S)NNC(=O)C12CC3CC(CC(C3)C1)C2	x	x	8	x	x
N/C(Cc1ccc([N+](=O)[O-])cc1)=N\OC(=O)C(c1ccccc1)c1ccccc1	54*	29	22	0.7	0.5
CCC(Sc1ncccc1C(=O)OCCN1CCCC1=O)C(=O)NCc1ccco1 (centres undefined)	15	-9	7	1.1	0.9
Cc1cc(C)nc(SCC(=O)N/N=C/c2cccn2-c2cccc(C(F)(F)F)c2)n1	17	32	9	0.7	0.8
C/C(N)=C(\C#N)C(=O)NCc1ccccn1	14	3	9	1	0.9
CC1(C(=O)N(Cc2ccccc2)Cc2ccccc2)CC1(Br)Br (centres undefined)	x	x	23	x	x
Cc1ccccc1Cn1c2ccccc2c2cn[nH]c(=O)c21	17	24	3	0.8	0.8
CC12CCC(C(=O)Nc3ccc(SC(F)F)cc3)(CC1=O)C2(C)C (centres undefined)	24	9	6	0.9	0.8
Cc1cccn2cc(CCNC(=O)c3ccc(Br)o3)nc12	7	22	15	0.8	0.9
Cc1cc(C)c(S(=O)(=O)c2ccccc2)c(Cl)n1	-222	69*	11	0.3	3.2*
CCOC(=O)c1c(N)sc(C(=O)N2CCCCCC2)c1C	34	81*	13	0.2	0.7
CCOc1ccccc1C(=O)NC1CC2CCCC(C1)N2Cc1nnnn1Cc1ccco1 (centres undefined)	98*	88*	3	0.1	0
Cc1cc2c(c(=O)n1Cc1cccnc1)C(Cc1ccccc1)C(C#N)=C(N)O2 (centres undefined)	68*	74*	9	0.3	0.3
Cc1nn(-c2cccc(C(F)(F)F)c2)c(Cl)c1/C=N/n1cnnc1	95*	90*	5	0.1	0
Cn1c2ccccc2c2ncn(CCC3=CCCCC3)c(=O)c21	84*	71*	12	0.3	0.2
CCN(CC)C(=O)CSc1nc2c(sc(=S)n2-c2ccccc2)c(=O)n1Cc1ccco1	67*	49	9	0.5	0.3
COc1cc(/C=C(\C#N)c2ccccn2)ccc1OCc1ccc(Cl)cc1	x	x	6	x	x

Compound activity: PubChem, several laboratories
